According to PubChem BioAssay (NCATS):
Inconclusive results are not listed. Activity calls are given as the source filed them. Calls come from the whole dose curve; as a rule, active = well fitted curve in the direction sought with a large enough effect; inconclusive = small, poorly fitted or top-dose-only effect, or another doubt; inactive = no such curve, though single readings can be large; an effect the other way counts as inactive or inconclusive. Non-standard residues stand in square brackets, D forms with d. Residues, ends and D or L forms follow the SMILES beside them. *: point of attachment. Nva = CCC[C@H](N)C(=O)O; Cbz = O=C(OCc1ccccc1)*

Experiments:
[1] = target: Cellular tumor antigen p53 (Homo sapiens) (UniProt P04637); experiment: Primary qHTS for small molecule compounds that upregulate eGFP-tagged delta133p53alpha (in N-terminal) cells. (AID 2060322); settings: NCI-H358 eGFP-delta133p53alpha fluorescence, 24 h; activation: stronger effect = higher value; note: nearly all actives have a fitted effect of over 75% in size;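 for activation: series mostly up to about 56 µM; 0% = DMSO vehicle and 100% = reference activator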
Procedure, shortened: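 NCI-H358 cells pre-induced 24 h with 10 ng/ml doxycycline to express N-terminal eGFP-delta133p53alpha, then dosed 24 h at 37C without doxycycline; fixed, Hoechst-stained, GFP intensity by laser scanning cytometry, normalized to DMSO (0%) and 57.5 uM 5-azacytidine (100%).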

[2] = BET inhibitor-based combinations targeting novel dependencies in MECOM-rearranged (r) AML: SET-2 cell line (AID 2202231); settings: SET-2 AML cells viability, CellTiter-Glo luminescence, 48 h; viability: stronger effect = lower value, concentration not given here; note: nearly all actives have a fitted effect of over 35% in size;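 for viability: plate controls were DMSO treated cells for no effect and wells without cells for full effect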
Procedure, shortened: (§1)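 A 48 hr incubation preceded viability reading by CellTiter-Glo, with 15 min room-temperature development. Dose series had 11 points; normalization used DMSO and empty wells; AUC was computed and mean-centered per line as Z-AUC.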

[3] = BET inhibitor-based combinations targeting novel dependencies in MECOM-rearranged (r) AML: OCI-AML3 cell line (AID 2202232); settings: Potency: OCI-AML3 viability; note: nearly all actives have a fitted effect of over 35% in size
Procedure, shortened: as §1

[4] = BET inhibitor-based combinations targeting novel dependencies in MECOM-rearranged (r) AML: MV-4-11 cell line (AID 2202233); note: nearly all actives have a fitted effect of over 45% in size
Procedure, shortened: (§2)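 Each compound is tested in an 11-point concentration series against 500 seeded cells/well for 48 hr. The luminescent viability signal is normalized to DMSO and blank wells, then reduced to AUC and a cell-line-centred Z-AUC.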

[5] = BET inhibitor-based combinations targeting novel dependencies in MECOM-rearranged (r) AML: HNT-34 cell line (AID 2202234); note: nearly all actives have a fitted effect of over 35% in size
Procedure, shortened: as §2

[6] = BET inhibitor-based combinations targeting novel dependencies in MECOM-rearranged (r) AML: UCSD-AML1 cell line (AID 2202235); note: nearly all actives have a fitted effect of over 40% in size
Procedure, shortened: as §2

[7] = BET inhibitor-based combinations targeting novel dependencies in MECOM-rearranged (r) AML: AML-191 cell line (AID 2202236; note: nearly all actives have a fitted effect of over 35% in size)
Procedure, shortened: as §1

[8] = BET inhibitor-based combinations targeting novel dependencies in MECOM-rearranged (r) AML: AML-194 cell line (AID 2202237; note: nearly all actives have a fitted effect of over 40% in size)
Procedure, shortened: as §1
Potency is the fitted concentration of half-maximal effect.

Cellular tumor antigen p53 (Homo sapiens), sequence (P04637 whole entry, looked up): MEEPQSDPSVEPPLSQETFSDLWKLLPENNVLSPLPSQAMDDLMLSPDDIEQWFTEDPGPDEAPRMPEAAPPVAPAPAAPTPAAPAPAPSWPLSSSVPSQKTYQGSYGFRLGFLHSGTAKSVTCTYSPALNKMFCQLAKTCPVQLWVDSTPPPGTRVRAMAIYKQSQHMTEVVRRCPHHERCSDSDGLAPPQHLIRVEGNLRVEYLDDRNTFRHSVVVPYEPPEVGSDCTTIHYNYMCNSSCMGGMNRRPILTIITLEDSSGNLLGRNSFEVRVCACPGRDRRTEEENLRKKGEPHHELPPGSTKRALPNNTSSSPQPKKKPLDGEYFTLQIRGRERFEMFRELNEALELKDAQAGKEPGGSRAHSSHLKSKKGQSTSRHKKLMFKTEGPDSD

OC[C@H]1OC(O)C[C@@H](O)[C@H]1O (stereo partly specified)
inactive: activation [1] 27.8% | viability [2] 110% | Potency [3] | Potency [4] | Potency [5] | Potency [6] | Potency [7] | Potency [8]

O=C1C(Cl)=C(NCCN2CCOCC2)C(=O)c2ncccc21
active: Potency [1] 27.3 µM | Potency [2] 3.72 µM | Potency [3] 3.72 µM | Potency [4] 2.09 µM | Potency [5] 5.9 µM | Potency [6] 8.33 µM | Potency [7] 7.42 µM | Potency [8] 7.42 µM

COc1cc(C[C@@H](CO)[C@H](CO)Cc2ccc(O)c(OC)c2)ccc1O
inactive: activation [1] -3.34% | viability [2] 120% | Potency [3] | Potency [4] | Potency [5] | Potency [6] | Potency [7] | Potency [8]

COC(=O)C1=C(C)NC(C)=C(C(=O)OCCCN2CCC(c3ccccc3)(c3ccccc3)CC2)C1c1cccc([N+](=O)[O-])c1 (stereo unspecified)
active: Potency [2] 18.6 µM | Potency [3] 29.5 µM | Potency [4] 10.5 µM | Potency [5] 18.6 µM | Potency [6] 14.8 µM | Potency [7] 26.3 µM | Potency [8] 20.9 µM
inactive: activation [1] 2.93%

CCc1ccc(OCc2ccccc2C(=O)Nc2ccc3nc(C)cc(N)c3c2)cc1
inactive: activation [1] 45.3%
active: Potency [2] 6.61 µM | Potency [3] 8.33 µM | Potency [4] 5.9 µM | Potency [5] 4.17 µM | Potency [6] 7.42 µM | Potency [7] 7.42 µM | Potency [8] 6.61 µM

Cn1cnc(=N)c2[nH]cnc21
inactive: activation [1] 10.7% | viability [2] 111% | Potency [3] | Potency [4] | Potency [5] | Potency [6] | Potency [7] | Potency [8]

CCC[C@@H](C=O)NC(=O)[C@H](CC(C)C)NC(=O)[C@H](CC(C)C)NC(=O)OCc1ccccc1 (Cbz-Leu-Leu-[Nva]-aldehyde)
active: Potency [1] 5.44 µM | Potency [2] 2.09 µM | Potency [3] 2.35 µM | Potency [4] 2.95 µM | Potency [5] 2.63 µM | Potency [6] 3.32 µM | Potency [7] 2.95 µM | Potency [8] 2.63 µM
